SARS PLpro yeast = blocks SARS-CoV papain-like protease in a yeast assay. S. cerevisiae expressing SARS-CoV PLpro, growth rescue. Potency, µM (series often up to 32.9 µM), actives largely listed as activators. 0.19% of 330,000 active; calls by dose curve; note: nearly all actives have a fitted effect of over 55% in size
Sm TGR block = S. mansoni TGR enzyme inhibition. purified TGR, DTNB reduction, TNB absorbance 405 nm. AID 485364. Q962Y6. 3% of 360,000 active. Potency, µM (doses to about 114 µM), actives largely listed as inhibitors; note: nearly all actives have a fitted effect of over 60% in size
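TGR 20 nM + NADPH 100 uM (dispensed conc.), cpd preinc 15 min RT; start with NADPH (500 uM addition) then DTNB (15 mM addition). Kinetic TNB absorbance, 405 nm filter. Four-parameter Hill fit across titration.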
Pf growth 96h = inhibits malaria parasite growth, 96 h | P. falciparum luciferase reporter growth, 96 h | Potency, µM (series often up to 28.7 µM), most hits filed as inhibitors | 6.9% of 320,000 active
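Plates of compound plus infected erythrocytes (2% hematocrit, 0.05% parasitemia final) incubate 96 hours, 37 C, 5% CO2. Detection reagent added; reduced luminescence from the parasites' luciferase reporter flags inhibition.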
Pf growth 48h = inhibits P. falciparum growth in the first generation, 48 h; 5.9% of 310,000 active; AID 504832; P. falciparum luciferase growth in erythrocytes, 48 h; Potency, µM (titrated, usually from 28.7 µM), hits mostly inhibitors
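First compound was added to culture medium, then infected red cells at 0.1% parasitemia and 2% hematocrit (final). After incubation at 37 C under 5% CO2, luciferase detection reagent was dispensed and light output recorded.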
Large screens that a line does not name were inactive. Compounds with a hit are over-represented: about 12% of the library has one in this group of screens. Unless noted, calls come from the whole dose curve; as a rule, active = well fitted curve in the direction sought with a large enough effect; inconclusive = small, poorly fitted or top-dose-only effect, or another doubt; inactive = no such curve, though single readings can be large; an effect the other way counts as inactive or inconclusive.

COc1cccc(C2CC(c3cccc(NS(C)(=O)=O)c3)=NN2C(=O)c2ccccc2)c1OC (stereo not drawn)	Pf growth 96h inconclusive, Pf growth 48h 1.85µM
O=C(O)CNC(=O)c1ccc(NC(=O)/C(=C/c2ccccc2)NC(=O)c2ccccc2)cc1	none
CC(C)CC1NC(=O)N(CC(=O)N2c3ccccc3NC(=O)C2(C)C)C1=O (stereo not drawn)	none
CCN1CCN(C(=O)c2ccc(OC3CCN(CCc4ccccc4)CC3)cc2)[C@@H](C)C1=O	Pf growth 96h 3.7µM, Pf growth 48h inconclusive
COc1ccc(N2C(=O)CSC2c2ccc([N+](=O)[O-])cc2)cc1 (stereo not drawn)	Pf growth 96h 5.2µM (no result: Pf growth 48h)
O=C1C=C(c2ccc3ccccc3c2)C[C@@H](c2ccc(F)cc2)C1	Pf growth 96h inconclusive
COc1ccc(C2c3ccc4ccccc4c3Oc3ncn(CCO)c(=N)c32)cc1OC (stereo not drawn)	Pf growth 96h inconclusive, Pf growth 48h 10µM
O=C(NCC(c1ccco1)N1CCCC1)c1cccc(S(=O)(=O)Nc2ccc(Br)cc2)c1 (stereo not drawn)	Sm TGR block inconclusive, Pf growth 96h inconclusive, Pf growth 48h inconclusive
CC1=NN(/C(=N\c2nnc(C)s2)Nc2ccc(C)cc2)[C@H](c2ccc(C)cc2)S1	SARS PLpro yeast inconclusive, Pf growth 96h inconclusive, Pf growth 48h 10µM
CCCN(S(=O)(=O)c1ccc(OCC)cc1)S(=O)(=O)c1cccs1	Pf growth 96h inconclusive, Pf growth 48h 10µM
CC(NC(=O)NC(=O)c1ccc(F)cc1)C1CC1 (stereo not drawn)	none (no result: Sm TGR block, Pf growth 96h, Pf growth 48h)
O=C(C1COc2ccccc2O1)N1CCN(c2nc3c(F)cccc3s2)CC1 (stereo not drawn)	none (no result: SARS PLpro yeast, Pf growth 96h, Pf growth 48h)
CCOC(=O)/C=C1\CN(Cc2cc(OC)c(OC)c(OC)c2)S(=O)(=O)c2ccc(C(F)(F)F)cc21	Sm TGR block 28.2µM, Pf growth 96h inconclusive, Pf growth 48h inconclusive
NNc1ccc2nncn2n1	Sm TGR block 35µM
CCc1ccc2c(c1)cc(CN(C(=S)Nc1cccc(C)c1)C1CC1)c1nnnn12	Pf growth 96h 2.3µM, Pf growth 48h inconclusive
O=C(O)c1cccc(NC2=C(N3CCOCC3)C(=O)c3ccccc3C2=O)c1	Sm TGR block 44.7µM
CC1CCC(N2CC(=O)N(C3CCCCC3)C(c3ccc(F)cc3)C2=O)CC1 (stereo not drawn)	none (no result: SARS PLpro yeast, Pf growth 96h, Pf growth 48h)
COc1ccc(Cn2c(NCC(C)C)nc3c2c(=O)n(C)c(=O)n3C)cc1	none (no result: SARS PLpro yeast, Pf growth 96h, Pf growth 48h)
CC(C)c1ccc(OCC(=O)Nc2c(Cl)ccc3nsnc23)cc1	none (no result: SARS PLpro yeast, Pf growth 96h, Pf growth 48h)
Cc1cc(C)cc(NC(=O)Cn2cc(C(=O)C3CCCCC3)c3ccccc32)c1	none (no result: SARS PLpro yeast, Pf growth 96h, Pf growth 48h)
Cc1cc2oc(C(=O)Nc3nc(-c4ccccc4)ns3)c(C)c2cc1Cl	none (no result: SARS PLpro yeast, Pf growth 96h, Pf growth 48h)
COc1ccccc1NC(=O)N1CCCC(C(=O)Nc2cccc(C)c2C)C1 (stereo not drawn)	Pf growth 96h 8.28µM
CN/C=C1\C(=O)C(C)(C)Oc2ccc3ccc(=O)oc3c21	none (no result: Pf growth 96h)
COC(=O)C1=C(C)N(CC2CCCO2)C(=O)/C1=C\c1ccc(O)cc1 (stereo not drawn)	Sm TGR block 50µM (no result: Pf growth 48h)
Cc1ccc(S(=O)(=O)Nc2ccc(O)c(Sc3ncn[nH]3)c2)cc1	none (no result: Sm TGR block)
CCCc1cc(N2CCC(C(N)=O)CC2)nc(-c2ccccc2)n1	Pf growth 48h 5.2µM (no result: Sm TGR block)
COc1ccc(/C=N/N(C(C)=O)c2nc(-c3ccc(C)cc3)cs2)cc1	Pf growth 96h inconclusive, Pf growth 48h inconclusive
Cc1cc(C)c(Cc2c(C)nc3c(C(=O)NCc4ccco4)cnn3c2C)c(C)c1	Pf growth 96h 11.7µM (no result: Pf growth 48h)
O=[N+]([O-])c1cccc(-c2nn(-c3ccccc3)cc2CO)c1	Pf growth 96h 0.47µM
Cc1ccc(CNC(=O)CSc2ncc(C(=O)Nc3ccccc3)c(=O)n2C)cc1	none
CCOc1ccc(N(C(=O)Cn2nnc3ccccc32)C(C(=O)NC(C)(C)CC)c2cccn2C)cc1 (stereo not drawn)	Pf growth 48h 13.1µM
CCc1ccc(-c2nc(SCC(=O)NCC3CCCO3)c(-c3ccc(C)cc3)[nH]2)cc1 (stereo not drawn)	none (no result: SARS PLpro yeast, Pf growth 96h, Pf growth 48h)
O/N=C/c1cc2ccccc2n1Cc1ccccc1F	Pf growth 48h 2.6µM
Cc1ccc(-c2ccccc2)n1-c1cccc(C(=O)O)c1	Sm TGR block 20µM
Cc1noc(/C=C/N(C)C)c1S(=O)(=O)N1CCCC(C(=O)N2CCCCC2)C1 (stereo not drawn)	Pf growth 48h 9.3µM
Cc1ccc2nc(NC(=O)CSc3[nH]c(=O)ncc3C)sc2c1	none (no result: SARS PLpro yeast, Pf growth 96h, Pf growth 48h)
CN(C)S(=O)(=O)c1cccc(N=C2NN=C(c3ccccc3)CS2)c1	Pf growth 96h 2.33µM, Pf growth 48h 13.1µM
O=C(Nc1ccccc1)C1=C[C@H](c2ccccc2)C[C@H](OCc2ccc(CO)cc2)O1	Pf growth 96h inconclusive, Pf growth 48h inconclusive
CC(NC(=S)NC1CCCCC1)C(c1cccs1)N1CCOCC1 (stereo not drawn)	Pf growth 96h 8.28µM, Pf growth 48h inconclusive
CCc1noc(C)c1C(=O)N1CC(C)OC(C)C1 (stereo not drawn)	none
O=C(C1CC(=O)N(c2ccc(Cl)cc2)C1)N1CCC(c2nc3ccccc3[nH]2)CC1 (stereo not drawn)	Pf growth 96h inconclusive, Pf growth 48h 10.4µM
Cc1ccc(CN2C(=O)C(C)Nc3ncnc(N4CCN(c5ccccn5)CC4)c32)cc1 (stereo not drawn)	Pf growth 96h 12µM, Pf growth 48h 12µM
CCOC(=O)c1cc(C)sc1NC(=O)CSC1=NCCS1	Pf growth 96h 9.28µM, Pf growth 48h inconclusive
O=C(COC(=O)c1ccccn1)NC(=O)c1ccccc1	none
CCCCN(C(=O)C(C)Oc1ccc(Cl)cc1)c1c(N)n(CCCC)c(=O)[nH]c1=O (stereo not drawn)	none
CCCCc1ccc(N2C(=O)[C@@H]3C(CC(N)=O)NC4(C(=O)Nc5ccc(F)cc54)[C@@H]3C2=O)cc1 (stereo partly drawn)	Pf growth 96h inconclusive (no result: Pf growth 48h)
CCc1ccc2ncc3c(-c4ccccc4)nn(-c4ccccc4)c3c2c1	none (no result: SARS PLpro yeast, Pf growth 96h, Pf growth 48h)
Cc1cc(=O)n(C(C)C(=O)N2CCCc3ccccc32)c2c1c(C)nn2-c1ccccc1 (stereo not drawn)	none (no result: SARS PLpro yeast, Pf growth 96h, Pf growth 48h)
O=C1CSC(c2cn(-c3ccccc3)nc2-c2cccs2)N1Cc1ccccc1 (stereo not drawn)	none (no result: Pf growth 48h)
Cc1ccc(S(=O)(=O)/N=C2/C=C(Sc3ncn[nH]3)C(=O)c3ccccc32)c(C)c1	Sm TGR block 0.631µM, Pf growth 48h 2.08µM
CC(C)N(C)C1CCN(S(=O)(=O)c2ccc3[nH]c(=O)ccc3c2)CC1	Sm TGR block 50µM (no result: SARS PLpro yeast, Pf growth 96h, Pf growth 48h)
COc1ccc(CNC(=O)COc2cc3c(c4oc(=O)cc(C)c24)CCC(C)(C)O3)cc1OC	SARS PLpro yeast inconclusive, Pf growth 96h 7.4µM, Pf growth 48h 10µM
CC(C)Sc1cc(Cl)nc(NC(=O)Nc2ccccc2)n1	none
COc1ccc(-c2noc(CN3CCN(c4cccc(Cl)c4)CC3)n2)cc1	none (no result: SARS PLpro yeast, Pf growth 96h, Pf growth 48h)
CCC(=O)Nc1nnc(CSCc2ccc(F)cc2)s1	Pf growth 96h 0.93µM (no result: Pf growth 48h)

Compound activity deposited in PubChem by National Center for Advancing Translational Sciences (NCATS).
